From PubChem BioAssay AID1508601 (ICCB-Longwood Screening Facility, Harvard Medical School, 2020)
“And” between values parts separate entries of the source, which are not always exact repeats. Identical values can stand only once. About 85 (1%) of roughly 5,700 compounds were called active. Cut-off read from the data, not from the text of the source: active = p53-positive nuclei above about 36% (passing the limit was not always enough); inactive = the rest. Shown is part of a subset that was picked to be rich in actives.

How the values were obtained:
[1] = p53 stabilisation in HPV-positive human cells, imaging, p53-positive nuclei imaging, 24 h, 48 h (AID 1508601); settings: 24/48 h
[2] = target: Cellular tumor antigen p53 (Homo sapiens) (UniProt P04637); experiment: as above; settings: 24/48 h, stronger effect = higher value
Chain of Cellular tumor antigen p53 (Homo sapiens) (P04637 whole entry, looked up): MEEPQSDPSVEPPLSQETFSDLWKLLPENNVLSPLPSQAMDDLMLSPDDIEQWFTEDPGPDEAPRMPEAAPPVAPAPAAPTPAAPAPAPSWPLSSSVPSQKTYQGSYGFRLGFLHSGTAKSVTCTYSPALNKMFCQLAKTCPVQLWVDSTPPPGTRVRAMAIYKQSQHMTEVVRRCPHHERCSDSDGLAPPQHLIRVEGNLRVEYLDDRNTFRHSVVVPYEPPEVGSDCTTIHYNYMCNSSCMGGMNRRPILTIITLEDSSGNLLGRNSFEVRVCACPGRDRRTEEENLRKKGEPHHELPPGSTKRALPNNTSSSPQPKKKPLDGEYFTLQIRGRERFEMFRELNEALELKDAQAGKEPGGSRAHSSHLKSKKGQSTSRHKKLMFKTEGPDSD

[3] = measured here: cell number at 24 h, concentration not given here
[4] = measured here: cell number at 48 h, concentration not given here
[5] = measured here: p53 positive nuclei at 24 h, concentration not given here
[6] = measured here: cell number at 24 h, Library stock concentration: 3.33 mM
[7] = measured here: cell number at 48 h, Library stock concentration: 3.33 mM
[8] = Library stock concentration: 3.33 mM
[9] = measured here: p53 positive nuclei at 24 h, Library stock concentration: 3.33 mM
[10] = measured here: cell number at 24 h, Library stock concentration: 10 mM
[11] = measured here: cell number at 48 h, Library stock concentration: 10 mM
[12] = Library stock concentration: 10 mM
[13] = measured here: p53 positive nuclei at 24 h, Library stock concentration: 10 mM
[14] = measured here: cell number at 24 h, Library stock concentration: 46 uM
[15] = measured here: cell number at 24 h, Library stock concentration: 278 uM
[16] = measured here: cell number at 24 h, Library stock concentration: 1.67 mM
[17] = measured here: cell number at 48 h, Library stock concentration: 46 uM
[18] = measured here: cell number at 48 h, Library stock concentration: 278 uM
[19] = measured here: cell number at 48 h, Library stock concentration: 1.67 mM
[20] = Library stock concentration: 46 uM
[21] = Library stock concentration: 278 uM
[22] = Library stock concentration: 1.67 mM
[23] = measured here: p53 positive nuclei at 24 h, Library stock concentration: 46 uM
[24] = measured here: p53 positive nuclei at 24 h, Library stock concentration: 278 uM
[25] = measured here: p53 positive nuclei at 24 h, Library stock concentration: 1.67 mM

With `C[C@H]1O[C@@H](O[C@H]2[C@@H](O)C[C@H](O[C@H]3[C@@H](O)C[C@H](O[C@H]4CC[C@]5(C)C6CC[C@]7(C)[C@@H](C8=CC(=O)OC8)CC[C@]7(O)C6CC[C@@H]5C4)O[C@@H]3C)O[C@@H]2C)C[C@H](O)[C@@H]1O` (stereo partly drawn) the nuclei count, normalised [1, 3] was 49%, the nuclei count, normalised [1, 4] was 31% and the p53-positive nuclei, normalised ([2]; concentration not given here) was 16.9% (inactive). It also gave a p53-positive nuclei, normalised [2, 5] of 3.09%.

In the case of `CC(C)OC(=O)CCC/C=C\C[C@@H]1[C@@H](/C=C/[C@@H](O)CCc2ccccc2)[C@H](O)C[C@@H]1O`, the nuclei count, normalised [1, 3] is reported as 106%, the nuclei count, normalised [1, 4] is reported as 105% and the p53-positive nuclei, normalised ([2]; concentration not given here) is reported as 0.0477% (inactive). It also gave a p53-positive nuclei, normalised [2, 5] of -0.0131%.

In the case of `CCN(CC)C(=O)[C@]1(c2ccccc2)CC1CN` (stereo partly drawn), the nuclei count, normalised [1, 6] is reported as 107%, the nuclei count, normalised [1, 7] is reported as 99.9% and the p53-positive nuclei, normalised [2, 8] is reported as -0.0572% (inactive). For the same molecule, the p53-positive nuclei, normalised [2, 9] was -0.236%.

For `COc1cccc(CN2CCN(c3ccc4cccc(OC)c4n3)CC2)c1`, the nuclei count, normalised [1, 3] was 109%, the nuclei count, normalised [1, 4] was 114% and the p53-positive nuclei, normalised ([2]; concentration not given here) was 0.13% (inactive). It also gave a p53-positive nuclei, normalised [2, 5] of 0.279%.

With `O=C(O)CCC/C=C\C[C@@H]1[C@@H](/C=C/[C@H](O)CCc2ccccc2)[C@H](O)C[C@@H]1O` the nuclei count, normalised [1, 3] was 107%, the nuclei count, normalised [1, 4] was 108% and the p53-positive nuclei, normalised ([2]; concentration not given here) was -0.104% (inactive). It also gave a p53-positive nuclei, normalised [2, 5] of -0.0183%.

With `O=C(O)CCCC=CCC1C(O)CC(O)C1C=CC(O)COc1cccc(Cl)c1` (stereo not drawn) the nuclei count, normalised ([1]; measured here: cell number at 24 h, Library stock concentration: 80 uM) was 91.3%, the nuclei count, normalised ([1]; measured here: cell number at 24 h, Library stock concentration: 400 uM) was 83% and the nuclei count, normalised ([1]; measured here: cell number at 24 h, Library stock concentration: 2 mM) was 71%. The nuclei count, normalised [1, 10] was 62.6%, the nuclei count, normalised ([1]; measured here: cell number at 48 h, Library stock concentration: 80 uM) was 91.4% and the nuclei count, normalised ([1]; measured here: cell number at 48 h, Library stock concentration: 400 uM) was 86.3%. For the same molecule, the nuclei count, normalised ([1]; measured here: cell number at 48 h, Library stock concentration: 2 mM) was 76.4%, the nuclei count, normalised [1, 11] was 62.3% and the p53-positive nuclei, normalised ([2]; Library stock concentration: 80 uM) was -0.163% (inactive). The p53-positive nuclei, normalised ([2]; Library stock concentration: 400 uM) was -0.108% (inactive), the p53-positive nuclei, normalised ([2]; Library stock concentration: 2 mM) was 0.08% (inactive) and the p53-positive nuclei, normalised [2, 12] was 0.269% (inactive). It also gave a p53-positive nuclei, normalised ([2]; measured here: p53 positive nuclei at 24 h, Library stock concentration: 80 uM) of 0.18%, a p53-positive nuclei, normalised ([2]; measured here: p53 positive nuclei at 24 h, Library stock concentration: 400 uM) of 0.0351% and a p53-positive nuclei, normalised ([2]; measured here: p53 positive nuclei at 24 h, Library stock concentration: 2 mM) of 0.0627%. The p53-positive nuclei, normalised [2, 13] was -0.0194%.

In the case of `COC1=C2CC(C)CC(OC)C(O)C(C)C=C(C)C(OC(N)=O)C(OC)C=CC=C(C)C(=O)NC(=CC1=O)C2=O` (stereo not drawn), the nuclei count, normalised [1, 6] is reported as 40.1%, the nuclei count, normalised [1, 7] is reported as 28.1% and the p53-positive nuclei, normalised [2, 8] is reported as -0.0882% (inactive). The p53-positive nuclei, normalised [2, 9] was -0.356%.

In the case of `CCCCCN=C(N)N/N=C/c1c[nH]c2ccc(OC)cc12`, the nuclei count, normalised [1, 3] is reported as 107%, the nuclei count, normalised [1, 4] is reported as 112% and 109% and the p53-positive nuclei, normalised ([2]; concentration not given here) is reported as -0.135% (inactive) and -0.2% (inactive). For the same molecule, the p53-positive nuclei, normalised [2, 5] was 0.0257% and -0.191%.

In the case of `CC1C[C@H]2[C@@H]3CCC4=CC(=O)C=C[C@]4(C)[C@@H]3C(=O)C[C@]2(C)[C@]1(O)C(=O)CO` (stereo partly drawn), the nuclei count, normalised [1, 6] is reported as 104%, the nuclei count, normalised [1, 7] is reported as 88.5% and the p53-positive nuclei, normalised [2, 8] is reported as 1.05% (inactive). For the same molecule, the p53-positive nuclei, normalised [2, 9] was 1.05%.

Work on `CN(CCC(Oc1ccc(-c2ccccc2)cc1)c1ccc(F)cc1)CC(=O)O` (stereo not drawn) yielded a nuclei count, normalised [1, 14] of 112%, a nuclei count, normalised [1, 15] of 111% and a nuclei count, normalised [1, 16] of 107%. It also gave a nuclei count, normalised [1, 10] of 115%, a nuclei count, normalised [1, 17] of 109% and a nuclei count, normalised [1, 18] of 113%. The nuclei count, normalised [1, 19] was 104%, the nuclei count, normalised [1, 11] was 110% and the p53-positive nuclei, normalised [2, 20] was -0.199% (inactive). For the same molecule, the p53-positive nuclei, normalised [2, 21] was -0.17% (inactive), the p53-positive nuclei, normalised [2, 22] was 0.114% (inactive) and the p53-positive nuclei, normalised [2, 12] was -0.129% (inactive). The p53-positive nuclei, normalised [2, 23] was -0.152%, the p53-positive nuclei, normalised [2, 24] was -0.0916% and the p53-positive nuclei, normalised [2, 25] was -0.153%. It also gave a p53-positive nuclei, normalised [2, 13] of -0.0944%.

With `O=C1CC(c2ccc([N+](=O)[O-])cc2)=NN1c1ccccc1` the nuclei count, normalised [1, 14] was 114%, the nuclei count, normalised [1, 15] was 115% and the nuclei count, normalised [1, 16] was 116%. The nuclei count, normalised [1, 10] was 117%, the nuclei count, normalised [1, 17] was 107% and the nuclei count, normalised [1, 18] was 109%. For the same molecule, the nuclei count, normalised [1, 19] was 110%, the nuclei count, normalised [1, 11] was 106% and the p53-positive nuclei, normalised [2, 20] was -0.127% (inactive). For the same molecule, the p53-positive nuclei, normalised [2, 21] was 0.0933% (inactive), the p53-positive nuclei, normalised [2, 22] was -0.137% (inactive) and the p53-positive nuclei, normalised [2, 12] was -0.204% (inactive). For the same molecule, the p53-positive nuclei, normalised [2, 23] was -0.0266%, the p53-positive nuclei, normalised [2, 24] was 0.0349% and the p53-positive nuclei, normalised [2, 25] was 0.0231%. It also gave a p53-positive nuclei, normalised [2, 13] of 0.0862%.

For `CC(O)[C@H]1C(=O)N2C(C(=O)OCOC(=O)C(C)(C)C)=C(SC3CN(C4=NCCS4)C3)C(C)[C@@H]12` (stereo partly drawn), the nuclei count, normalised [1, 6] was 106%, the nuclei count, normalised [1, 7] was 101% and the p53-positive nuclei, normalised [2, 8] was -0.0394% (inactive). The p53-positive nuclei, normalised [2, 9] was -0.252%.

With `CC1(C)SC2C(NC(=O)C(NC(=O)N3CCNC3=O)c3ccccc3)C(=O)N2C1C(=O)O` (stereo not drawn) the nuclei count, normalised [1, 6] was 118%, the nuclei count, normalised [1, 7] was 111% and the p53-positive nuclei, normalised [2, 8] was -0.143% (inactive). The p53-positive nuclei, normalised [2, 9] was -0.242%.
